In publication PMC11062913:

Legend:
Histone H3.2 [1] = biological target: Histone H3.2 (UniProt P84233); experiment: cross-linking mass spectrometry
Histone H4 = Histone H4 (UniProt P62799); experiment: cross-linking mass spectrometry
[2] = biological target: Transcription elongation factor A protein 1 (UniProt P23193); experiment: cross-link between two proteins; cross-linking mass spectrometry
Histone H2A type 1 [3] = biological target: Histone H2A type 1 (UniProt P06897); experiment: cross-linking mass spectrometry
[4] = biological target: DNA-directed RNA polymerase II subunit RPB7 (UniProt P62487); experiment: cross-link between two proteins; cross-linking mass spectrometry
Histone H2A type 1 [5] = biological target: Histone H2A type 1 (UniProt P06897); experiment: as above
Histone H2B 1.1 = Histone H2B 1.1 (UniProt P02281); experiment: as above
Histone H3.2 [6] = biological target: Histone H3.2 (UniProt P84233); experiment: as above
[7] = biological target: Transcription elongation factor SPT4 (UniProt P63272); experiment: cross-link between two proteins; cross-linking mass spectrometry; two-hybrid or complementation screen

## Histone H2A type 1, P06897
Histone H3.2 [1]
  listed as a hit: yes
Histone H4
  listed as a hit: yes
[2]
  listed as a hit: yes

## Histone H2B 1.1, P02281
Histone H2A type 1 [3]
  listed as a hit: yes
Histone H3.2 [1]
  listed as a hit: yes
Histone H4
  listed as a hit: yes

## Transcription elongation factor SPT5, O00267
[4]
  listed as a hit: yes
Histone H2A type 1 [5]
  listed as a hit: yes
Histone H2B 1.1
  listed as a hit: yes
Histone H3.2 [6]
  listed as a hit: yes
[7]
  listed as a hit: yes

## Transcription elongation factor A protein 1, P23193
Histone H3.2 [6]
  listed as a hit: yes

## DNA-directed RNA polymerase II subunit RPB7, P62487
Histone H3.2 [6]
  listed as a hit: yes

## Histone H4, P62799
Histone H3.2 [6]
  listed as a hit: yes
